# FLuc counter = inhibits or activates purified firefly luciferase, miR-21 counter-screen; P08659; purified FLuc, Km substrates, luminescence inhibition; Potency, µM (doses to about 57.5 µM), inactives show at the highest dose activity change, negative = inhibition, most hits filed as inhibitors; 360,000 compounds, 6.9% hits; AID 588342;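 also: plate controls were vehicle for no effect and reference inhibitor for full effect; nearly all actives have a fitted effect of over 55% in size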
# Target sequence (P08659 whole entry, looked up): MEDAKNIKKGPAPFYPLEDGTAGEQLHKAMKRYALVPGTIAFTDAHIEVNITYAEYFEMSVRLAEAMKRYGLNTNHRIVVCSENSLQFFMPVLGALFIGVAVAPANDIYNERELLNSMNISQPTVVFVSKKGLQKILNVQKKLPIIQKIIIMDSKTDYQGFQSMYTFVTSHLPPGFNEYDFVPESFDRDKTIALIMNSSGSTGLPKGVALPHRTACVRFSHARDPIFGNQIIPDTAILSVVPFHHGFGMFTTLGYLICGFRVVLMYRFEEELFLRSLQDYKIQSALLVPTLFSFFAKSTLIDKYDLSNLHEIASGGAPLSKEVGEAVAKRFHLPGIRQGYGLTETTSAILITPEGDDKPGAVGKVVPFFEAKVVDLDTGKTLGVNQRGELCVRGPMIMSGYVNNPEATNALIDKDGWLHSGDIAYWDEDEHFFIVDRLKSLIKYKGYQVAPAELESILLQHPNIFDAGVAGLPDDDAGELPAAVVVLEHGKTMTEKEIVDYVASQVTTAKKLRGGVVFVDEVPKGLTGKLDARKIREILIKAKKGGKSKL
#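 Biochemical qHTS of compounds, final roughly 60 µM downward over six points, against 10 nM purified firefly luciferase using Km concentrations of substrates (10 uM D-luciferin, 10 uM ATP) in Tris acetate pH 7.5 buffer; luminescence output.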
# SMN2 splice up = enhancers of SMN2 splice variant expression | Potency, µM (series often up to 46.1 µM), inactives show top-dose activity change, positive = activation, actives largely listed as activators | 210,000 compounds, 2.8% hits | HEK293 SMN2-luciferase splicing reporter, luminescence, 30-36 h | AID 1458; also: % of control where 0% means no effect; nearly all actives have a fitted effect of over 55% in size
#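 HEK293 cells carry an SMN2 […]–luciferase reporter in which exon 7 inclusion puts luciferase in frame. Cells were plated 10-12 h before compound addition, then incubated 30-36 h at 37C. ONE-Glo luminescence was read; sodium butyrate at 4.5 mM final served as control.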
# ELG1 genotox = induces genotoxicity in HEK293T cells with luciferase-tagged ELG1; HEK293T ELG1-luciferase reporter, luminescence, 16 h; Potency, µM (top dose mostly 46 µM), without a hit: at the highest dose activity change, positive = activation, most hits filed as activators; 330,000 compounds, 1.3% hits; AID 504466; also: % of control where 0% means no effect; nearly all actives have a fitted effect of over 60% in size
#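 Step 1: seed 2,000 HEK293T ELG1-luciferase cells per well. Step 2: add compound or DMSO, incubate 16 hr at 37 °C. Step 3: ONE-Glo, 30 min at room temperature, read luminescence.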
# NPC1 prom act = NPC1 promoter activation. Huh7 NPC1 promoter luciferase reporter, 24 h. Potency, µM (highest dose often 9.22 µM), without a hit: at the top dose activation, most hits filed as activators. 320,000 compounds, 2.4% hits; also: % of control where 0% means no effect; nearly all actives have a fitted effect of over 60% in size
#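 Quantitative HTS used a cell-based reporter: Huh7 cells stably bearing the NPC1 promoter upstream of luciferase were treated with compounds for 24 h, and promoter activation was read as luminescence.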
# Rab9 promoter act = activates the Rab9 promoter. 320,000 compounds, 2.8% hits. Potency, µM (titrated, usually from 9.22 µM), for inactives: at the highest dose activation, negative = inhibition, actives largely listed as activators. Huh7 Rab9 promoter-luciferase reporter, luminescence, 24 h; also: % of control where 0% means no effect; nearly all actives have a fitted effect of over 60% in size
#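 Cell-based reporter: Huh7 stable for Rab9 promoter-driven luciferase, plated in reduced-serum medium with 10% FBS at 1500 cells/well, compound-treated 24 h at 37 °C, luminescence read after 10 min reagent.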
# The depositor's hits bear a star; ? = inconclusive; nt = not tested or not shown; [ ] = dose if it differs, or a comment. Shown are actives, neighbours in structure and some others; about 7.5% of the full set was active somewhere. Calls follow the shape of the dose curve; as a rule, active = well fitted curve in the direction sought with a large enough effect; inconclusive = small, poorly fitted or top-dose-only effect, or another doubt; inactive = no such curve, though single readings can be large; an effect the other way counts as inactive or inconclusive. Potency is read from the fitted curve at half-maximal effect.
SMILES,FLuc counter,SMN2 splice up,ELG1 genotox,NPC1 prom act,Rab9 promoter act
c1ccc2c([C@@H]3CCN(CCN4CCOCC4)C3)c[nH]c2c1,nt,5%[9.22 µM],nt,nt,nt
CNc1ccc2nc3ccccc3[n+](C)c2c1,17µM*,nt,-6%,-43%,-22%[1.84 µM]
COc1cccc(OCc2cc(C(=O)N3C[C@H]4C[C@@H](C3)c3cccc(=O)n3C4)no2)c1,17µM*,nt,18µM*,3.2µM*,4µM*
O=C(N/N=C/c1c(O)n(-c2ccccc2)c(=S)[nH]c1=O)c1ccccc1,?,nt,6%,0%,2%
Cc1ccc(NC(=O)OC(C)CNC(=O)Oc2cccc(C)c2)cc1 (stereo not drawn),24µM*,-3%,-12%,16%,25%
O=c1c2ccccc2[se]n1-c1ccccc1,6µM*,-28%,5%,-9%[46.1 µM],14%[46.1 µM]
COc1ccc(-n2nc(C(=O)NCC(=O)N3CCC4(CC3)OCCO4)c3ccccc3c2=O)c(OC)c1,1.1µM*,nt,?,?,?
CC(C)c1nccn1Cc1ccc(Cl)cc1Cl,nt,-34%[9.22 µM],nt,nt,nt
Cc1ccc(N2C(=O)NC(=O)/C(=C/c3ccc(-c4ccc(C(=O)O)c(Cl)c4)o3)C2=O)cc1,11µM*,6%,-11%,-3%,-2%
CCOc1cc(C=C2C(=O)NC(=O)NC2=O)ccc1OCC(=O)N1CCOCC1,0%,-2%,1%,-2%,-2%
O=C(/C=C/c1ccccc1)C1C(=O)c2ccccc2C1=O,0.38µM*,10µM*,15%,4µM*,2.2µM*
CCC12CCN(C)CC1Oc1c(C)cccc12 (stereo not drawn),-2%,nt,nt,nt,nt
CCc1ccc(CCN2CCCCC2)nc1,nt,1%[9.22 µM],nt,nt,nt
CC(C)(C)n1cc(C(=O)c2ccc3ccccc3c2O)cn1,0.67µM*,-72%,?,0.45µM*,0.56µM*
COC(=O)Nc1cccc(OC(=O)Nc2cccc(C)c2)c1,nt,20%,nt,nt,nt
ClC(Cl)C(Cl)Cl,nt,6%,nt,nt,nt
CCC12CCN(CC3CC3)CC1Oc1c(C)cccc12 (stereo not drawn),4%,nt,nt,nt,nt
CC(C)(C)c1ccc(C(=O)Nc2ccc3nc(SCC(=O)N4CCCC4)sc3c2)cc1,7.6µM*,nt,nt,nt,nt
CN(C)C(Cc1ccccc1)C(=O)c1c[nH]c2ccccc12 (stereo not drawn),24µM*,nt,0%,-1%,1%
CCCc1cc2c(n1Cc1cccc(Cl)c1)C(C)C1CN(C(=O)c3ccccc3)C(C)(C(=O)OC)C21 (stereo not drawn),nt,-25%,nt,nt,nt
COc1ccc(OC)c(N2C(=O)/C(=C/c3ccco3)C(=O)NC2=S)c1,?,nt,-5%,-4%,21%
O=C(CN1C(=O)S/C(=C\C=C\c2ccccc2)C1=O)Nc1ccccc1C(=O)O,27µM*,nt,3%,1%,10%
CC(Cc1ccccc1)NC(=O)NC(C)Cc1ccccc1 (stereo not drawn),13µM*,nt,12µM*,?,2.8µM*
COc1ccc(N2C(=O)/C(=C/c3cc(C)n(-c4ccc(C)cn4)c3C)C(=O)NC2=S)c(OC)c1,27µM*,8%,13%,-1%,-14%
